# PubChem BioAssay
# Several values for one entry are separate records, joined by “and”; a condition that tells them apart may be missing. Equal entries are not always repeated. Inconclusive results are not listed. Where a structure was tested more than once in an assay, its records may differ in their call. Activity calls are given as the source filed them. Unless noted, no cut-off is given here; in the data, nearly all actives have AC50 up to about 26 µM.
# Tests used:
# [1] = growth inhibition of DIPG glioma cells, dose response, cell-based, SU-DIPG-XVII, MIPE5.0, CellTiter-Glo, qHTS (AID 1347060); settings: SU-DIPG-XVII viability, CellTiter-Glo ATP luminescence;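 for AC50: cells exposed to compound for 48 hours before viability readout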
# [2] = growth inhibition of DIPG glioma cells, dose response, cell-based, SU-DIPG-XIII, MIPE4.0, CellTiter-Glo, qHTS (AID 1347061; cut-off not given, nearly all actives have AC50 up to about 37 µM;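 note: cells exposed to compound for 48 hours before readout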); settings: SU-DIPG-XIII viability, CellTiter-Glo ATP luminescence
# [3] = growth inhibition of DIPG glioma cells, dose response, cell-based, JHH-DIPG-1, MIPE4.0, CellTiter-Glo, qHTS (AID 1347062; cut-off not given, nearly all actives have AC50 up to about 27 µM;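 for AC50: cells exposed to compound for two days before readout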); settings: JHH-DIPG-1 viability, CellTiter-Glo ATP luminescence
# [4] = growth inhibition of DIPG glioma cells, dose response, cell-based, SU-DIPG-XIII, MIPE5.0, CellTiter-Glo, qHTS (AID 1347064; cut-off not given, nearly all actives have AC50 up to about 23 µM;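 for AC50: cells exposed to compound for 48 hours before the viability read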); settings: SU-DIPG-XIII viability, CellTiter-Glo ATP luminescence
# [5] = viability loss in pontine glioma line – cell-based, SU-DIPG-XXV, MIPE5.0, CellTiter-Glo, qHTS, dose response (AID 1347065); settings: CellTiter-Glo ATP luminescence;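 note: cells exposed to compound for 48 hours before ATP readout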
# [6] = SU-DIPG-VI glioma cell viability, MIPE4.0 library, CellTiter-Glo luminescence, qHTS (AID 1347066; cut-off not given, nearly all actives have AC50 up to about 30 µM;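 note: cells exposed to compound for 48 hours before readout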); settings: CellTiter-Glo ATP luminescence
# [7] = JHH-DIPG-1 glioma cell viability, MIPE5.0 library, CellTiter-Glo luminescence, qHTS (AID 1347067); settings: JHH-DIPG-1 glioma viability, CellTiter-Glo ATP luminescence;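 note: cells exposed to compound for 48 hours before readout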
# [8] = SU-DIPG-XXV glioma cell viability, MIPE5.0 library, qHTS (AID 1347068; cut-off not given, nearly all actives have IC50 up to about 30 µM;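 for IC50: cells exposed to compound for 48 hours before viability readout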)
# [9] = growth inhibition of DIPG glioma cells, dose response, cell-based, SU-DIPG-IV, MIPE4.0, CellTiter-Glo, qHTS (AID 1347063; cut-off not given, nearly all actives have AC50 up to about 30 µM;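 note: compound exposure lasted 48 hours before the viability readout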); settings: SU-DIPG-IV viability, CellTiter-Glo ATP luminescence
# [10] = sensitizers of A549 cells to miR-34 induction, primary screen, imaging, A549 dox-inducible miR-34, nuclei and caspase counts (AID 1347080;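 active = compounds whose cell count with miR-34 switched on is under 0.7 times the count with it off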); settings: A549 miR-34 inducible, Hoechst nuclei count, 48 h
# [11] = survival rescue of mitochondrial mutant cells in low glucose, primary screen, MELAS cybrids, Rieske KO mouse fibroblasts, CellTiter-Glo (AID 1508586;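 active = mean z-score across replicates of 1.96 or higher in either the MELAS or the Rieske mutant cell line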;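 note: z relative to plate mean and SD of compound and empty wells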)
# [12] = LFS_MB_P medulloblastoma growth inhibition, cell-based, chromothripsis tumors, cisplatin or BGB combos (AID 1671449; in the data active = inhibition above about 80%;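 note: cells exposed for 96 hours; 0% = vehicle DMSO and 100% = killing by high DMSO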); settings: LFS_MB_P medulloblastoma cells
# [13] = HDN33 neuroblastoma growth inhibition, cell-based, chromothripsis tumors, cisplatin or BGB combos (AID 1671450; in the data active = inhibition above about 80%;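 note: cells exposed to compound for four days; 0% = vehicle DMSO and 100% = cell killing by high DMSO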); settings: HDN33 neuroblastoma cells, stronger effect = higher value
# [14] = ICB984 medulloblastoma cell growth inhibition, synergistic combos for chromothripsis tumors, cisplatin or BGB combos (AID 1671451; call rule not given here;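 note: cells exposed for 96 hours before readout; 0% = vehicle DMSO and 100% = killing by high DMSO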); settings: ICB984 medulloblastoma cells, drug combinations, stronger effect = higher value
# [15] = HTB85 osteosarcoma cell growth inhibition, synergistic combos for chromothripsis tumors, BGB or cisplatin IC20 combos (AID 1671453; in the data active = inhibition above about 80%;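 note: cells exposed for 96 hours before readout; 0% = vehicle DMSO and 100% = high DMSO killing control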); settings: HTB85 osteosarcoma cells, drug combinations, stronger effect = higher value
# [16] = MDA-MB-436 breast carcinoma cell growth inhibition, synergistic combos for chromothripsis tumors, BGB or cisplatin combos (AID 1671458; call rule not given here;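 note: cells exposed for 96 hours; 0% = vehicle DMSO and 100% = killing by high DMSO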); settings: MDA-MB-436 breast carcinoma growth inhibition, drug combinations, stronger effect = higher value
# [17] = growth inhibition of BT084 medulloblastoma cells, cell-based, ICGC_MB145, cisplatin and BGB IC40 combos (AID 1671461; in the data active = inhibition above about 80%;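 note: cells exposed to drugs for 96 hours; 0% = vehicle DMSO and 100% = high DMSO full killing control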); settings: drug combinations, stronger effect = higher value
# [18] = growth inhibition of RCMB18 medulloblastoma cells, cell-based, cisplatin and BGB IC40 combos (AID 1671462; in the data active = inhibition above about 80%;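 note: cells exposed to compound for four days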); settings: stronger effect = higher value
# [19] = stronger effect = lower value, cell number ratio, induced over uninduced
# [20] = measured here: relative caspase fold change +Dox/-Dox
# [21] = measured here: total cells with miR-34 induction, stronger effect = lower value
# [22] = measured here: total cells without miR-34 induction
# [23] = MELAS cybrid survival, CellTiter-Glo 48 h, stronger effect = higher value
# [24] = Rieske KO mouse fibroblast survival, CellTiter-Glo 72 h
structure (smiles),measurement,setting,value
C[C@H](CCC(=O)O)[C@H]1CCC2C3C[C@H](O)[C@@H]4C[C@H](O)CC[C@]4(C)C3CC[C@@]21C (stereo not given in full),outcome,[1],inactive
same,outcome,[2],inactive
same,outcome,[3],inactive
same,outcome,[4],inactive
same,outcome,[5],inactive
same,outcome,[6],inactive
same,outcome,[7],inactive
same,outcome,[8],inactive
NC(=O)c1cccc2cn(-c3ccc([C@@H]4CCCNC4)cc3)nc12,AC50,[1],8330 nM (active)
same,outcome,[2],inactive
same,outcome,[3],inactive
same,outcome,[9],inactive
same,outcome,[6],inactive
same,outcome,[7],inactive
C[C@H]1[C@H](C)CC[C@]2(C(=O)O)CC[C@]3(C)C(=CC[C@@H]4[C@@]5(C)C[C@@H](O)[C@H](O)[C@@](C)(CO)[C@@H]5CC[C@]43C)[C@H]12,outcome,[1],inactive
same,outcome,[2],inactive
same,outcome,[3],inactive
same,outcome,[4],inactive
same,outcome,[5],inactive
same,outcome,[6],inactive
same,outcome,[8],inactive
Cn1cc(-c2ccc3ncc(Cc4ccc5ncccc5c4)n3n2)cn1,outcome,[1],inactive
same,outcome,[2],inactive
same,outcome,[3],inactive
same,outcome,[4],inactive
same,outcome,[5],inactive
same,outcome,[6],inactive
same,outcome,[7],inactive
same,outcome,[8],inactive
same,fold change,[10]; [19],0.865 (inactive)
same,fold change,[10]; [20],0.902
same,cell count,[10]; [21],8680
same,cell count,[10]; [22],10000
same,z-score,[11]; [23],-0.376 (inactive)
same,z-score,[11]; [24],0.544
COc1ccc(-c2nc(N3CCOCC3)c3sc(CN(C)c4ncc(C(=O)NO)cn4)cc3n2)cn1,AC50,[1],23.5 nM (active)
same,AC50,[2],37.2 nM (active)
same,AC50,[3],13.2 nM (active)
same,AC50,[4],26.3 nM (active)
same,AC50,[5],14.8 nM (active)
same,AC50,[6],2.63 nM (active)
same,AC50,[7],6.62 nM (active)
same,IC50,[8],295 nM (active)
same,fold change,[10]; [19],1.02 (inactive)
same,fold change,[10]; [20],0.447
same,cell count,[10]; [21],1250
same,cell count,[10]; [22],1230
same,z-score,[11]; [23],-0.053 (inactive)
same,z-score,[11]; [24],-3.69
same,inhibition,"[12]; at 0.5 µM, stronger effect = higher value",-17.1% (inactive) and 84.7% (active)
same,inhibition,"[12]; measured here: combination with BGB IC20, at 0.005 µM",-19% and -26.8%
same,inhibition,"[12]; measured here: combination with BGB IC40, at 0.005 µM",-13.4% and -10.7%
same,inhibition,"[12]; measured here: combination with BGB IC40, at 0.05 µM",-8.69% and -6.92%
same,inhibition,"[12]; measured here: combination with cisplatin, at 0.5 µM, stronger effect = higher value",-32.9% and 119%
same,inhibition,"[12]; measured here: combination with cisplatin, at 5 µM, stronger effect = higher value",120% and 126%
same,inhibition,"[13]; BGB combo, at 5 µM",99.9% and 99.7%
same,inhibition,[13]; at 0.5 µM,98.9% (active) and 93.4% (active)
same,inhibition,"[13]; cisplatin combo, at 5 µM",99.9%
same,inhibition,"[13]; measured here: with BGB IC20 combination, at 0.5 µM",97.8% and 90.5%
same,inhibition,"[13]; measured here: with cisplatin IC20 combination, at 0.5 µM",99.5% and 96.1%
same,inhibition,"[13]; single agent, at 5 µM",99.9%
same,inhibition,"[14]; BGB IC20 combo, at 0.005 µM",85.9% and 87.2%
same,inhibition,"[14]; BGB IC40 combo, at 0.005 µM",93.2% and 94%
same,inhibition,"[14]; BGB IC40 combo, at 0.05 µM",101%
same,inhibition,[14]; at 0.5 µM,-8.74% (inactive) and -32% (inactive)
same,inhibition,"[14]; cisplatin combo, at 0.05 µM",101%
same,inhibition,"[14]; cisplatin combo, at 0.5 µM",10.9% and -33%
same,inhibition,"[14]; cisplatin combo, at 5 µM",21.2% and -18.3%
same,inhibition,"[14]; measured here: 5 uM single agent, at 5 µM",1.99% and 3.43%
same,inhibition,[15]; at 0.5 µM,99.5% (active) and 95.4% (active)
same,inhibition,"[15]; measured here: with BGB IC20, at 0.5 µM",99.5% and 93.3%
same,inhibition,"[15]; measured here: with BGB IC20, at 5 µM",99.8% and 99.9%
same,inhibition,"[15]; measured here: with cisplatin IC20, at 0.5 µM",99.9%
same,inhibition,"[15]; measured here: with cisplatin IC20, at 5 µM",100% and 99.9%
same,inhibition,"[15]; single agent, at 5 µM",99.9%
same,inhibition,[16]; at 0.5 µM,55.1% (inactive) and 39.3% (inactive)
same,inhibition,"[16]; measured here: BGB combination, at 0.5 µM",45.2% and 33.3%
same,inhibition,"[16]; measured here: BGB combination, at 5 µM",89.9% and 80.2%
same,inhibition,"[16]; measured here: cisplatin combination, at 0.5 µM",50.8% and 33.9%
same,inhibition,"[16]; measured here: cisplatin combination, at 5 µM",91.2% and 86.1%
same,inhibition,[17]; at 0.5 µM,84.3% (active) and 90.7% (active)
same,inhibition,"[17]; cisplatin combination, at 0.5 µM",99.6% and 101%
same,inhibition,"[17]; cisplatin combination, at 5 µM",102% and 106%
same,inhibition,"[17]; measured here: BGB IC40 combination 0.05 uM, at 0.05 µM",55.4% and 3.88%
same,inhibition,"[17]; single agent, at 5 µM",109% and 106%
same,inhibition,[18]; at 0.5 µM,90.3% (active) and 89.8% (active)
same,inhibition,"[18]; cisplatin combo, at 5 µM",97.3% and 101%
same,inhibition,"[18]; measured here: BGB IC40 combination, at 0.05 µM",42.1% and 41.3%
same,inhibition,"[18]; measured here: combination with cisplatin, at 0.5 µM",91.8% and 91.3%
same,inhibition,"[18]; single agent, at 5 µM",98.7% and 99.3%
